The record followed here is PubChem BioAssay (NCI).

SMILES strings stand for the structures. This is part of a sample that, as a whole, favours compounds with a hit. Of some 83,000 tested, about 20% had one in any assay.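 Single-dose data. Exposure time 48 hours. Values below 10 considered active.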 A number with no mark means an inactive call. The source made the active and inactive calls.

Among the test systems are NCI-H23 lung; NCI-H226 lung; NCI-H322M lung; HOP-62 NSCLC; NCI-H460 lung; NCI-H522 lung; A549/ATCC NSCLC; 786-0 renal; COLO 205 colon; DU-145 prostate; MALME-3M melanoma; MDA-MB-231 breast; RXF 393 renal; SF-268 CNS; SF-295 CNS; SF-539 CNS; UACC-257 melanoma; M14 melanoma.
Holding throughout (assay): NCI-60 one-dose screen, 48 h (100 = growth as untreated, 0 = no growth, -100 = all killed)
Conditions in all cases: 10 µM unless noted

For the compound `CCCCCCCCCCCC1=NC(C)(C)CN1CCO`, the growth in the experiment on NCI-H23 lung was 65.1%; in the experiment with NCI-H226 lung, 88.2%; in the experiment with NCI-H322M lung, 87.7%; in the experiment with HOP-62 NSCLC, 56.4%; in the experiment with NCI-H460 lung, 46.2%; in the experiment with NCI-H522 lung, 69.2%. The growth in the experiment on A549/ATCC NSCLC was 89.9%; in the experiment with 786-0 renal it was 70.4%; with COLO 205 colon, -57.7% (active); in the experiment on DU-145 prostate, 77.8%; in the experiment with MALME-3M melanoma, 88.9%; with MDA-MB-231 breast it was 53.7%. The growth is 35.4% in the experiment on RXF 393 renal; 67.2% in the experiment with SF-268 CNS; 81.4% in the experiment on SF-295 CNS; 78.9% in the experiment on SF-539 CNS; 77.9% with UACC-257 melanoma; 48.4% in the experiment on M14 melanoma.
Turning to `CC[C@]1(O)C[C@H]2CN(CCc3c([nH]c4ccccc34)C(C(=O)OC)(c3cc4c(cc3OC)N(C)[C@H]3[C@@](O)(C(=O)OC)[C@H](OC(C)=O)[C@]5(CC)[C@@H]6C[C@@H]6CN6CC[C@]43[C@@H]65)C2)C1` (some centres undefined), the growth was 19.8% with NCI-H23 lung; -25.3% (active) in the experiment on NCI-H226 lung; 53.8% in the experiment on NCI-H322M lung; 24.6% in the experiment with HOP-62 NSCLC; 10.7% in the experiment with NCI-H460 lung; -9.66% (active) in the experiment with NCI-H522 lung. Besides, the growth in the experiment on A549/ATCC NSCLC was 19.8%; with 786-0 renal, -8.75% (active); in the experiment on COLO 205 colon, -73.3% (active); in the experiment with DU-145 prostate it was 12.1%; with MALME-3M melanoma, 20.5%; in the experiment with MDA-MB-231 breast, -12% (active). Moreover, the growth with RXF 393 renal is 35%; in the experiment on SF-268 CNS it was -4.98% (active); with SF-295 CNS it was -15.1% (active); in the experiment with SF-539 CNS it was -22% (active); with UACC-257 melanoma, 68.2%; with M14 melanoma, -72% (active).
As for `N#CCCn1cnc2c(N)ncnc21`, the growth was 101% in the experiment with NCI-H23 lung; 95.9% in the experiment with NCI-H226 lung; 123% in the experiment with NCI-H322M lung; 94.6% in the experiment with HOP-62 NSCLC; 108% in the experiment on NCI-H460 lung; 97.7% with NCI-H522 lung. Further, the growth with A549/ATCC NSCLC is 99.9%; in the experiment on 786-0 renal, 96.7%; in the experiment with COLO 205 colon it was 120%; with DU-145 prostate, 108%; in the experiment on MALME-3M melanoma, 125%; with MDA-MB-231 breast, 94.2%. In addition, the growth in the experiment with RXF 393 renal is 120%; in the experiment with SF-268 CNS, 110%; in the experiment with SF-295 CNS, 102%; in the experiment with SF-539 CNS, 97.8%; with UACC-257 melanoma, 102%; in the experiment with M14 melanoma, 102%.
With `Cc1ccc(C(=O)CC(=O)C(F)(F)C(F)(F)C(F)(F)F)s1`, the growth is 105% in the experiment with NCI-H23 lung; 103% in the experiment with NCI-H226 lung; 105% in the experiment with NCI-H322M lung; 96.9% in the experiment on HOP-62 NSCLC; 111% with NCI-H460 lung; 121% in the experiment with NCI-H522 lung. For the same compound, the growth in the experiment with A549/ATCC NSCLC is 104%; in the experiment with 786-0 renal, 97.2%; with COLO 205 colon, 119%; in the experiment with DU-145 prostate, 104%; in the experiment on MALME-3M melanoma, 98.7%; in the experiment on MDA-MB-231 breast it was 92.1%. Besides, the growth was 111% in the experiment on RXF 393 renal; 101% with SF-268 CNS; 103% in the experiment on SF-295 CNS; 98.7% in the experiment on SF-539 CNS; 105% in the experiment on UACC-257 melanoma; 103% in the experiment with M14 melanoma.
As to `COc1ccc(/C=C/C(=O)CCC(=O)O)cc1OC`, the growth was 109% in the experiment with NCI-H23 lung; 102% with NCI-H226 lung; 97.4% in the experiment on NCI-H322M lung; 91.4% with HOP-62 NSCLC; 111% with NCI-H460 lung; 93.2% in the experiment on NCI-H522 lung. Further, the growth with A549/ATCC NSCLC was 103%; in the experiment on 786-0 renal, 95.3%; in the experiment with COLO 205 colon it was 106%; in the experiment on DU-145 prostate, 111%; with MALME-3M melanoma, 102%; in the experiment on MDA-MB-231 breast, 119%. The growth was 116% in the experiment on RXF 393 renal; 107% in the experiment on SF-268 CNS; 104% in the experiment with SF-295 CNS; 101% in the experiment on SF-539 CNS; 105% in the experiment with UACC-257 melanoma; 101% with M14 melanoma.
Consider `COc1cc(C2CC(=O)Nc3c2cnn3C)cc(OC)c1OC` (centres undefined), for which the growth in the experiment with NCI-H23 lung is 108%; in the experiment on NCI-H226 lung, 104%; with NCI-H322M lung, 100%; in the experiment with HOP-62 NSCLC, 98.2%; in the experiment on NCI-H460 lung, 117%; in the experiment with NCI-H522 lung, 101%. The growth in the experiment with A549/ATCC NSCLC is 107%; with 786-0 renal, 103%; in the experiment on COLO 205 colon, 110%; in the experiment on DU-145 prostate, 108%; in the experiment with MALME-3M melanoma, 97.7%; in the experiment with MDA-MB-231 breast, 118%. The growth in the experiment with RXF 393 renal is 124%; with SF-268 CNS it was 112%; in the experiment with SF-295 CNS it was 105%; in the experiment on SF-539 CNS, 103%; in the experiment with UACC-257 melanoma, 101%; in the experiment with M14 melanoma, 103%.
Regarding `CC(C)(C)c1nn(-c2ccccc2)c2c1C(=O)CSC(c1ccc3c(c1)OCO3)N2` (centres undefined), the growth in the experiment on NCI-H23 lung is 99.8%; in the experiment on NCI-H226 lung it was 104%; in the experiment with NCI-H322M lung, 88.8%; in the experiment on HOP-62 NSCLC, 88.6%; with NCI-H460 lung it was 106%; in the experiment on NCI-H522 lung, 89.7%. Besides, the growth in the experiment with A549/ATCC NSCLC is 112%; in the experiment with 786-0 renal, 88.7%; in the experiment on COLO 205 colon it was 113%; in the experiment with DU-145 prostate it was 104%; in the experiment with MALME-3M melanoma, 92%; with MDA-MB-231 breast it was 98.6%. The growth is 114% in the experiment with RXF 393 renal; 92.5% in the experiment on SF-268 CNS; 91.4% in the experiment with SF-295 CNS; 101% with SF-539 CNS; 130% in the experiment with UACC-257 melanoma; 91.3% with M14 melanoma.
Regarding `Cc1ccc2c(C)c3c(ccc4ccccc43)c[n+]2c1`, the growth with NCI-H23 lung is 53.8%; in the experiment with NCI-H226 lung, 83.7%; in the experiment with NCI-H322M lung it was 86.5%; in the experiment on HOP-62 NSCLC, 45.7%; with NCI-H460 lung, 74.3%; in the experiment on NCI-H522 lung it was 74.2%. In addition, the growth with A549/ATCC NSCLC was 41.7%; in the experiment on 786-0 renal, 70.3%; with COLO 205 colon, 91.5%; in the experiment with DU-145 prostate it was 85%; with MALME-3M melanoma, -8.06% (active); in the experiment with MDA-MB-231 breast, 72.7%. Moreover, the growth in the experiment on RXF 393 renal was 104%; in the experiment with SF-268 CNS, 31.5%; in the experiment with SF-295 CNS, 36.4%; in the experiment with SF-539 CNS it was 72.8%; in the experiment with UACC-257 melanoma, 69.2%; in the experiment on M14 melanoma, 89%.
